The record followed here is PubChem BioAssay (NCI).

The structures appear in SMILES notation. About 83,000 compounds went through this panel and 20% of them were active in at least one assay; those are over-represented in the sample as a whole.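 Treatment: one concentration, 48 hours, 96-well format. Scoring: percent growth, with anything below 10 considered active.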 Unmarked numbers belong to inactive results. Calls of active or inactive are those of the source.

Common to all, as to assay: NCI-60 one-dose screen, 48 h (100 = growth as untreated, 0 = no growth, -100 = all killed)
Common to all, as to conditions: 10 µM unless noted

For assay [1], the system named is NCI-H23 lung.
In assay [2] the test system is NCI-H226 lung.
Assay [3] has as its system NCI-H322M lung.
The subject of assay [4] is HOP-62 NSCLC.
In assay [5] the test system is NCI-H460 lung.
Assay [6] has as its system HOP-92 NSCLC.
The test system of assay [7] is NCI-H522 lung.
For assay [8], the system named is A549/ATCC NSCLC.
In assay [9] the test system is 786-0 renal.
For assay [10], the system named is COLO 205 colon.
Assay [11] relates to DU-145 prostate.
For assay [12], the system named is K-562 leukemia.
Assay [13] has as its system MALME-3M melanoma.
Assay [14] relates to MDA-MB-231 breast.
Assay [15] relates to RXF 393 renal.
Assay [16] relates to SF-268 CNS.
The test system of assay [17] is SF-295 CNS.
Assay [18] relates to UACC-257 melanoma.
Assay [19] relates to M14 melanoma.

`CNCc1cccc2c1OCCOCCOCCN(C)S(=O)(=O)c1ccc(cc1)-c1cnc(N)c(n1)C(=O)N2`: the growth in assay [1] is 52.6%; in assay [2], 45.6%; in assay [3], 25.5%; in [4] it was 79.8%; in assay [5], 10.5%; in assay [6], 127%. Moreover, the growth in [7] was 9.56% (active); in assay [8] it was 60.5%; in assay [9], 9.16% (active); in assay [10], 29.8%; in assay [11], 47.4%; in assay [12], 1.1% (active). For the same compound, the growth in assay [13] was 9.53% (active); in [14], 69.1%; in [15] it was -54.8% (active); in [16], 69.4%; in [17], 87.6%; in [18] it was 63.4%. In addition, the growth in assay [19] is 37.3%.

`CCOC(=O)CC(=O)c1c(C)cc(C)cc1C`: the growth is 111% in assay [1]; 104% in assay [2]; 114% in assay [3]; 110% in assay [4]; 105% in assay [5]; 111% in assay [6]. Further, the growth was 62.5% in assay [7]; 107% in assay [8]; 98.3% in assay [9]; 117% in assay [10]; 110% in assay [11]; 112% in assay [12]. For the same compound, the growth in [13] was 113%; in assay [14], 103%; in assay [15] it was 100%; in [16], 107%; in [17] it was 103%; in assay [18], 112%. Also, in [19], the growth is 99.6%.

In the case of `COc1ccc(-c2c3c(nc4n[nH]c(-c5ccc(Cl)cc5)c24)-c2ccccc2C(=O)C3=O)cc1`, the growth in assay [1] was -53% (active); in assay [2] it was 42.3%; in assay [3] it was 84%; in [4], 29.1%; in assay [5] it was -12.9% (active); in assay [6], 9.32% (active). The growth in assay [7] is -59.7% (active); in assay [8], 35.9%; in assay [9], 7.58% (active); in assay [10] it was 70.6%; in assay [11] it was 22.4%; in assay [12], 4.49% (active). In addition, the growth in [13] was -32.4% (active); in assay [14], -28% (active); in assay [15], 14.1%; in assay [16], -38.8% (active); in [17], 77.4%; in [18], 11%. For the same compound, the growth in [19] is -28.4% (active).

`CCC(c1ccc(O)cc1)C(CC)c1ccc(O)c(F)c1` (stereo unspecified): the growth in [1] is 77%; in assay [2] it was 91.6%; in assay [3] it was 91.1%; in [4], 94.5%; in assay [5], 98.9%; in assay [6] it was 59.5%. Also, the growth was 77.9% in assay [7]; 89% in [8]; 75.4% in assay [9]; 114% in assay [10]; 97.6% in [11]; 47.4% in assay [12]. Also, the growth was 85.2% in assay [13]; 97.2% in assay [14]; 92.6% in [15]; 82.6% in [16]; 84.9% in assay [17]; 89% in assay [18]. The growth in assay [19] is 80.5%.

Take `COc1cnc2c(c1)C(=O)c1c-2n(CCCN2CCNCC2)c(=O)c2cc([N+](=O)[O-])ccc12`: the growth was -63.6% (active) in [1]; -59.4% (active) in assay [2]; -72.2% (active) in [3]; -67.2% (active) in assay [4]; -42.3% (active) in assay [5]; 22.8% in assay [6]. Further, the growth in assay [7] was -48.2% (active); in assay [8] it was -87.2% (active); in [9], -85.8% (active); in [10], 14.4%; in assay [11] it was -85.1% (active); in assay [12], -50.1% (active). The growth in assay [13] was -71.4% (active); in assay [14] it was -77.4% (active); in [15] it was 0.0319% (active); in assay [16], -66.6% (active); in [17], -14.7% (active); in assay [18] it was 46.3%. Besides, the growth in [19] is -83.1% (active).

As for `COc1ccc(C(=O)/C=C/c2c(Cl)c3c(c(OC)c2Cl)OCC(=O)N3)cc1`, the growth was 43.1% in [1]; 62.9% in assay [2]; 79.8% in assay [3]; 21% in [4]; 12% in assay [5]; 74.5% in assay [6]. The growth in [7] was 12.7%; in [8] it was 61.1%; in assay [9], 58.2%; in [10] it was 62.1%; in assay [11] it was 18.7%; in assay [12], 3.42% (active). In addition, the growth was 66.8% in assay [13]; 34.9% in assay [14]; 36.3% in assay [15]; 29.9% in [16]; 32.1% in assay [17]; 50% in assay [18]. Moreover, the growth in assay [19] was 17.7%.

Take `CCOC(=O)/C=C/c1ccc(C(=O)OCC)[nH]1`: the growth is 72.3% in assay [1]; 89% in assay [2]; 57.4% in [3]; 76.7% in assay [4]; 14.3% in assay [5]; 53.8% in [6]. In addition, the growth in [7] was 54.4%; in assay [8], 40.3%; in [9] it was 90.2%; in assay [10], 16.2%; in [11], 73.4%; in [12], 19.4%. Also, the growth is 73.1% in assay [13]; 58.8% in assay [14]; 87.3% in assay [15]; 69.2% in assay [16]; 63% in assay [17]; 68.1% in assay [18]. Besides, in assay [19], the growth is 47.6%.

On to `N#Cc1c2c(nc3n[nH]c(N)c13)CCCC2`, for which the growth in assay [1] is 99.6%; in assay [2], 110%; in assay [3], 128%; in assay [4], 100%; in assay [5] it was 108%; in assay [6] it was 79%. In addition, the growth is 104% in [7]; 108% in assay [8]; 106% in assay [9]; 148% in assay [10]; 121% in [11]; 97.7% in [12]. Also, the growth is 115% in assay [13]; 106% in assay [14]; 92.9% in assay [15]; 101% in assay [16]; 101% in assay [17]; 101% in assay [18]. Also, the growth in assay [19] is 104%.

In the case of `C[C@@H]1CCC2=C(CCC[C@]2(C)C(=O)O)[C@@]1(C)CCc1ccoc1`, the growth in [1] is 99.4%; in assay [2], 85.7%; in assay [3] it was 93.4%; in [4] it was 96.5%; in [5], 96.9%; in [6], 85.1%. For the same compound, the growth is 77% in assay [7]; 75.8% in [8]; 112% in assay [9]; 112% in assay [10]; 108% in assay [11]; 116% in [12]. Further, the growth in assay [13] was 110%; in assay [14] it was 90%; in assay [15], 105%; in assay [16], 95.1%; in assay [17], 102%; in [18], 82.9%. Besides, the growth in assay [19] was 103%.
